Compounds with a hit are over-represented: about 2.2% of the library has one in this group of screens.
CHT block – inhibitors of human choline transporter CHT. Q9GZV3. CHT-expressing cells, membrane potential dye, choline response; hits give low values. B-score at 10 µM. 0.86% of 310,000 active. AID 488975;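 active = B-score over 3 SD under the library average, and starting fluorescence ratio not unusually high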;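 note: choline stimulus applied at its EC90 after an EC20 pre-addition; B-score computed on integrated fluorescence ratio after choline addition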
CHT allo act – allosteric activators of human choline transporter CHT. 0.49% of 310,000 active. B-score at 10 µM. CHT-expressing cells, membrane potential dye, choline EC20; hits give high values; LV-AA mutant CHT in HEK293 cells. Q9GZV3;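 active = initial fluorescence not abnormally high and integrated response B-score, plate-corrected, over 3 SD above library mean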
HIF act – HIF pathway transcriptional activation. activation, % at 7.5 µM (by protocol). U2OS HRE-luciferase reporter, luminescence; normalized: DMSO 0%, desferrioxamine 100%. AID 1910. 0.32% of 300,000 active;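 active = mean activation of at least 10% of the iron chelator positive control signal, with at least half of replicates also reaching 10%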
VLA-4 inh – inhibition in a human VLA-4 binding assay; inhibition, % (about 7 µM as worked out from the volumes in the protocol); VLA-4 expressing cells, ligand binding flow cytometry; 0.2% of 330,000 active; P13612; in the data active = inhibition above about 50%
Platelet DG rel – platelet dense granule release activity. human platelet-rich plasma, SFLLRN dense granule ATP release, luminescence. inhibition, %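 (compounds screened at 7.5 µM in platelet-rich plasma)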. 0.22% of 300,000 active. AID 1663;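 active = mean replicate score, as percent of positive control, at or above 50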
AI-2 QS mod – modulators of Vibrio harveyi AI-2 quorum sensing system; Vibrio harveyi JMH597 AI-2 luminescence/OD600 ratio, 9 h; hits give low values; strain lacks LuxN and CqsS sensors; 0 = neutral-control median; activity change, % at 7.5 µM; 0.4% of 300,000 active; in the data active = activity change below about -75%, passing the limit was not always enough;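 note: luminescence divided by OD600 gain over 9 h not by final OD600 alone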
Numbers without * were called inactive; i = inactive; nt = no result given.

SMILES	CHT block	CHT allo act	HIF act	VLA-4 inh	Platelet DG rel	AI-2 QS mod
O=C(CCCCCCCCN1C(=O)c2ccccc2C1=O)N1CCOCC1	i	i	-1	2	15	7
CCOc1ccc(N/C=C/C(=O)c2ccccc2)c([N+](=O)[O-])c1	i	i	-3	7	85*	21
COc1ccc(-c2noc(N3CCCC(C(=O)Nc4cc(F)ccc4F)C3)n2)cc1 (centres undefined)	i	i	0	-5	-4	13
CC(C)(C)C(=O)Nc1cc2c3c(c1)CCN3C(=O)CC2	i	i	0	8	7	5
O=S(=O)(Nc1ccc(F)cc1Cl)c1ccc(-c2cnc(C3CC3)o2)cc1	i	i	0	-22	-5	-1
COc1ccc(/C=N/NS(=O)(=O)c2ccc(C)cc2)cc1	i	i	1	5	21	-83*
CN(C(=O)COC(=O)c1cccc(F)c1)c1ccccc1	i	i	0	30	5	12
O=C(COC(=O)c1ccc(O)cc1O)Nc1ccc2c(c1)OCCO2	nt	nt	nt	2	nt	nt
c1ccc2c(c1)nc1n2CCN1CCNC1CCCCC1	i	i	0	10	-24	15
O=C(NCC(c1ccco1)N1CCN(c2ccccc2)CC1)c1cccs1 (centres undefined)	i	i	1	8	6	18
Cn1c(=O)c2c(nc(NCc3ccco3)n2C)n(C)c1=O	i	i	-1	-5	0	-3
Cc1cccn2c(CN(C)CC3Cc4ccccc4O3)c(C(=O)N3CCCCC3)nc12 (centres undefined)	i	i	0	4	1	27
O=C(N/N=C/C(Br)=C\c1ccccc1)c1n[nH]c2c1CCC2	i	i	12*	0	2	23
COCCC1CCCCN1C(=O)c1cc(COc2ccc(-n3cncn3)cc2)on1 (centres undefined)	i	i	1	21	9	10
Cc1nnc(NC(=O)CSc2cn(CCNC(=O)c3ccccc3)c3ccccc23)s1	i	i	1	6	58*	23
COc1ccc(-c2cc3ccc(O)cc3oc2=O)cc1OC	i	i	1	16	71*	19
Cc1sc2ncnc(OCC(=O)N3CCN(S(=O)(=O)c4ccc(Cl)cc4)CC3)c2c1C	i	i	0	6	1	21
O=C(CCCc1nc(-c2ccccc2Cl)no1)NC1CCCC1	i	i	-4	-1	-7	18
C1CCC2(CC1)C1=C(CCCC1)Nc1nnnn12	i	i	126*	-5	-1	12
COc1ccc(NC(=O)c2cc(S(=O)(=O)N3CCOCC3)cn2C)c(OC)c1	i	i	0	-11	59*	11
Oc1c(C=C2N=c3ccccc3=N2)sc(=S)n1-c1ccccc1	i	i	22*	-9	-22	21
NC(=O)c1sc2nccc(Nc3ccccc3)c2c1N	i	i	11*	-16	-5	5
O=C(CCNC(=O)c1ccccc1Cl)Nc1ccc2c(c1)OCO2	i	i	0	29	-3	13
O=C(c1ccc(-c2nnc(-c3ccccc3)o2)cc1)N1CCCCCC1	i	i	40*	14	nt	5
Oc1c(N=Nc2ccccn2)ccc2ccccc12	i	i	34*	-6	42	32
Cc1noc(C(=O)Nc2sc3c(c2C#N)CCC3)c1Cl	i	i	14*	25	24	18
CC(C)COP(=O)(OCC(C)C)C(Nc1ccccc1)c1ccc2c(c1)OCO2 (centres undefined)	i	i	0	16	0	17
CCCCn1c(N)c(N(Cc2ccccc2OC)C(=O)C(C)Oc2ccc(Cl)cc2)c(=O)[nH]c1=O (centres undefined)	i	i	0	2	53*	10
Nc1nc2n(n1)C1(CCCCC1)C1=C(CCCC1)N2	i	i	0	-6	-1	17
CCCC(C(=O)NC(C)(C)CC)N(Cc1ccco1)C(=O)CNS(=O)(=O)c1ccccc1 (centres undefined)	i	i	-1	-6	-12	12

Screens (PubChem BioAssay)
